# Bioassay records as filed in PubChem.
# BRCA1 expr up: activators of BRCA1 expression. AID 624202. 380,000 compounds, 1.1% hits. Potency, µM (highest dose often 46.1 µM), inactives show at the top dose activation, hits mostly activators. MCF7-BRCA1-FFLuc reporter, luminescence, 48 h; response scale: scaled: vehicle 0%, 10 µM genistein 100%; note: potency is the fitted concentration of half-maximal effect; nearly all actives have a fitted effect of over 80% in size
#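 Quantitative HTS in MCF7 cells stably reporting BRCA1 expression via firefly luciferase. Compound treatment lasts 48 h at 37 °C in phenol-red free MEM. Activation is expressed relative to genistein at 10 microM and DMSO.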
# Nrf2 inh: inhibitors of Nrf2 signaling; A549 ARE-Fluc reporter, luciferase luminescence, 18-24 h; Potency, µM (doses to about 46 µM), for the others: at the highest dose activity change, negative = inhibition, usual class: inhibitors; 360,000 compounds, 2.1% hits; note: potency is the fitted concentration of half-maximal effect; % is set by controls: 0 for no effect and ±100 for the full control effect; nearly all actives have a fitted effect of over 60% in size
#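 A549 ARE_Fluc cells (5000/well, 5% FBS OPTI-MEM) pre-incubated 2 h, then treated with compounds 18-24 h at 37C/5% CO2 in concentration-response. CellTiter-Fluor viability read first; BugLite luciferase luminescence after 15 min at room temperature gives Nrf2 activity.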
# p53 reactivator: re-activators of mutant p53; H1299 p53-A138V BP100-luciferase reporter, luminescence, 24 h; Potency, µM (doses to about 92.2 µM), for inactives: top-dose activity change, positive = activation, usual class: activators; 320,000 compounds, 0.063% hits; note: potency is the fitted concentration of half-maximal effect; % of control where 0% means no effect; nearly all actives have a fitted effect of over 45% in size
#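 p53-null H1299 cells stably carrying temperature-sensitive p53-A138V and a BP100-luciferase reporter were pinned with compounds (4-point, 1:5 series) and held 24 hrs at 37 deg C. Luminescence was read 10 min after detection reagent.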
# A549 tox-1: kills or reduces viability of A549 cells in Nrf2 counter-screen. A549 ARE-Fluc cells, CellTiter-Fluor viability, 18-24 h. Potency, µM (titrated, usually from 46 µM), for inactives: at the highest dose activity change, negative = cytotoxicity, most hits filed as inhibitors. 390,000 compounds, 0.16% hits. AID 504648; note: potency is the fitted concentration of half-maximal effect; % is set by controls: 0 for no effect and ±100 for the full control effect
#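 A549 ARE_Fluc cells in 5% FBS OPTI-MEM were exposed to compounds in concentration-response for 18-24 h at 37 deg C. Viability was read by CellTiter-Fluor fluorescence (Ex 405/Em 525) after 30 min, before the luciferase read.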
# Nrf2 ARE act: activators of Nrf2 (ARE) signaling. AREc32 ARE-luciferase reporter (MCF7-derived line), luminescence, 24 h. Potency, µM (doses to about 46.1 µM), without a hit: at the top dose activation, actives largely listed as activators. 410,000 compounds, 0.31% hits. AID 624171; note: potency is the fitted concentration of half-maximal effect; % of control where 0% means no effect; nearly all actives have a fitted effect of over 65% in size
#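 ARE-driven firefly luciferase activity in AREc32 cells measured after a 24 hr compound exposure at 37 deg C, using Steady-Glo reagent and a 30 min room-temperature hold.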
# IL-2 act: IL-2 activation; IL-2 activation reporter assay, cell-based qHTS; stimulated with anti-CD3/CD4/CD28 beads; in transgenic mouse T cells; activation, % (series mostly up to about 46 µM); AID 652025; 360,000 compounds, 0.065% hits; in the data active = activation above about 50%; inconclusive = mostly about 30% to 49%; note: 0% is about no effect
#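 Unstimulated transgenic mouse T cells preincubated 60 min with compound, then stimulated with anti-CD3/anti-CD4-coated beads plus anti-CD28 for 18 h at 37 degrees C. IL-2 response read as EGFP and DsRed fluorescence by plate cytometry.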
# FLuc enzyme inh: firefly luciferase inhibition, Nrf2 hit validation | shares compounds with Nrf2 inh | purified firefly luciferase, luminescence inhibition | Potency, µM (top dose mostly 57.5 µM), for inactives: at the highest dose activity change, negative = inhibition, hits mostly inhibitors | 1,400 compounds, 4% hits | AID 720522; note: potency is the fitted concentration of half-maximal effect; % is set by controls: 0 for no effect and ±100 for the full control effect; nearly all actives have a fitted effect of over 65% in size
# Target sequence (P08659 whole entry, looked up): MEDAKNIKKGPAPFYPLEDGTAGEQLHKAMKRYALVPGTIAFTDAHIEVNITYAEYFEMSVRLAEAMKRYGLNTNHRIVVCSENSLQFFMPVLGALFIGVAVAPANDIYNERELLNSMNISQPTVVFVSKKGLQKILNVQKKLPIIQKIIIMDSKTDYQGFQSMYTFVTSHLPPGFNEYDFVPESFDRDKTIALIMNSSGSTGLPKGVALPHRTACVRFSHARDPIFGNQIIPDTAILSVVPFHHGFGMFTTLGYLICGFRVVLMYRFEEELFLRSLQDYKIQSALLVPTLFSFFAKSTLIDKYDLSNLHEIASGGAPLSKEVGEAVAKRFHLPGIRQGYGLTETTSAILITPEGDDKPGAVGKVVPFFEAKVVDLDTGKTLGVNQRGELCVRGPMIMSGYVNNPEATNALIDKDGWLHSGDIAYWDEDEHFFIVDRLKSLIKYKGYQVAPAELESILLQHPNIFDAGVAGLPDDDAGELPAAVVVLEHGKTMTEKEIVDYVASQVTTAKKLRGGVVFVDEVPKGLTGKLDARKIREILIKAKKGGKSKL
# A549 tox-2: toxic to A549 ARE-Fluc cells in Nrf2 counterscreen; shares compounds with Nrf2 inh; A549 ARE-Fluc cells, cytotoxicity counterscreen; Potency, µM (top dose mostly 46.1 µM), without a hit: top-dose activity change, negative = cytotoxicity, hits mostly inhibitors; 1,400 compounds, 2% hits; AID 720523;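 note: potency is the fitted concentration of half-maximal effect; cells exposed to compounds for 18 to 24 hours; % is set by controls: 0 for no effect and ±100 for the full control effect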
# ARE-Fluc inh: confirmation of Nrf2 inhibitors in A549 ARE reporter cells; shares compounds with Nrf2 inh; A549 ARE-firefly luciferase reporter, luminescence; Potency, µM (series often up to 46.1 µM), without a hit: top-dose activity change, negative = inhibition, usual class: inhibitors; 1,400 compounds, 74% hits; AID 720524; note: potency is the fitted concentration of half-maximal effect; % is set by controls: 0 for no effect and ±100 for the full control effect; nearly all actives have a fitted effect of over 65% in size
# An asterisk follows results filed as active; ? = inconclusive; / = no result given; [ ] = another dose, or the depositor's remark. Rows were chosen to be rich in hits. Some 3.2% of all compounds tested hit in one or more screens of this group. Unless noted, calls come from the whole dose curve; as a rule, active = well fitted curve in the direction sought with a large enough effect; inconclusive = small, poorly fitted or top-dose-only effect, or another doubt; inactive = no such curve, though single readings can be large; an effect the other way counts as inactive or inconclusive.
SMILES,BRCA1 expr up,Nrf2 inh,p53 reactivator,A549 tox-1,Nrf2 ARE act,IL-2 act,FLuc enzyme inh,A549 tox-2,ARE-Fluc inh
COc1cc(C(=O)Nc2nc3ccc(C)cc3s2)ccc1OCc1c(C)noc1C,-42%,2%,?,-6%,-2%,-5,/,/,/
O=c1c2ccccc2oc2ccc(C#CC3(O)CCCCC3)cc12,16%,?,/,-1%,0%,0,/,/,/
Cc1ccc(/C=C/c2onc(C)c2S(=O)(=O)N2CCC(C(=O)NCc3ccc(Cl)cc3)CC2)cc1,4%,/,/,13%,-1%,/,/,/,/
CC(C)CCNC(=O)c1ccc(-c2ccccc2)cc1,/,/,5%,/,/,/,/,/,/
COc1ccc(CN2CCCN(CC(=O)Nc3ccc4c(c3)OCCO4)S2(=O)=O)cc1,/,/,/,1%,5%,/,/,/,/
CCN(CC)S(=O)(=O)c1ccc2c(c1)N(CC(=O)N1CCN(c3ccc(F)cc3)CC1)C(=O)CO2,/,/,/,-8%,-1%,/,/,/,/
CCOC(=O)c1ccc(N2C(=O)c3n[nH]c(-c4ccco4)c3C2c2ccc(F)cc2)cc1 (centres undefined),-71%,?,/,-17%,-3%,/,/,/,/
CC(C)CNc1nc(N)c([N+](=O)[O-])c(N2CCCCCC2)n1,-39%,9.2µM*,14%,-2%,3%,0,-2%,1%,8.2µM*
CN(Cc1ccccc1)C1=CC(=[N+]2CCCC2)CC(C)(C)C1,-59%,4.6µM*,-7%,1%,3%,-1,-19%,?,18µM*
COc1ccc(-c2nc(CN3CCN(c4ncnc5ccccc45)CC3)c(C)o2)c(OC)c1,-35%,8.2µM*,-8%,?,0%,-3,2%,-13%,8.2µM*
CC(C)NS(=O)(=O)c1ccc2[nH]c3nc(SCC(=O)Nc4ccc(F)c(F)c4)nnc3c2c1,0%,3%,/,-5%,/,/,/,/,/
O=c1cnnc(N/N=C/c2ccccn2)[nH]1,-43%,?,21%,-20%,1%,-3,0%,-16%,12µM*
Cn1cccc1/C=C1\CCc2ccccc2C1=O,?,?,?,3%,?,-3,/,/,/
O=[N+]([O-])c1ccc(OCCCOc2cccc3cccnc23)cc1,13%,-49%,/,11%,0%,-2,/,/,/
Cc1ccc(S(=O)(=O)c2nnn3c2nc(N2CCCC2)c2sccc23)cc1,/,33%,/,-1%,1%,/,/,/,/
CN(c1ccc(C(=O)N2CCN(Cc3ccc4c(c3)OCO4)CC2)cc1)S(=O)(=O)c1ccccc1,-67%,6.5µM*,1%,3%,1%,-1,2%,1%,9.2µM*
Cc1cc2sc3ccc(C#CC4(O)CCCCC4)cc3c(=O)c2cc1C,-49%,0.21µM*,/,-4%,-1%,1,0.085µM*,-17%,9.2µM*
Fc1ccc(-c2nnc(Cc3nnc(-c4ccc(F)cc4)o3)o2)cc1,1%,6%,-7%,2%,0%,-2,/,/,/
CC(C)CC(=NNC(=O)c1ccncc1)c1cc(Cl)ccc1O,-94%,6.5µM*,/,?,0%,5,1%,-2%,6.5µM*
COc1ccc(C2Nc3ccccc3C(=O)N2Cc2ccccc2)cc1COc1ccc([N+](=O)[O-])cc1 (centres undefined),0%,-15%,/,3%,/,/,/,/,/
COc1ccccc1NC(=O)CCN1CCC(C(N)=O)CC1,/,7%,/,1%,-1%,/,/,/,/
Cc1ccc(-c2cn(-c3ccccc3)c3[n+]2CCCS3)cc1,-66%,4.6µM*,-4%,?,0%,0,2%,-5%,6.5µM*
Cc1nc2nncn2c(NCc2ccc(Cl)cc2)c1C,/,3.3µM*,/,-5%,3%,/,-1%,-2%,6.5µM*
O=C(Nc1ncc(Cc2ccc(C(F)(F)F)cc2)s1)c1ccc(-c2cccc([N+](=O)[O-])c2)o1,-42%,5.8µM*,-4%,-5%,0%[9.22 µM],0,2%,-1%,6.5µM*
COc1ccc(/C=N/NS(=O)(=O)c2ccc(C)cc2)cc1OC(=O)c1ccc(C)cc1,-3%,5.2µM*,4%,-3%,-4%,0,1%,2%,/
SMILES,BRCA1 expr up,Nrf2 inh,p53 reactivator,A549 tox-1,Nrf2 ARE act,IL-2 act,FLuc enzyme inh,A549 tox-2,ARE-Fluc inh
COc1cc(NC(=O)c2ccc(-c3nc(CSc4ccccc4)c(C)o3)cc2)cc(OC)c1,/,7.3µM*,/,0%,0%,/,-15%,-8%,7.3µM*
N#C/C(=C\c1c(Oc2ccc(F)cc2)nc2ccccn2c1=O)c1nc2ccccc2s1,/,4%,/,-14%,1%,/,/,/,/
O=C(Nc1ccc(S(=O)(=O)N2CCOCC2)cc1)c1ccc(CN2CCc3ccccc3C2)cc1,-58%,0.82µM*,-6%,?,2%,0,-1%,2%,1.6µM*
COc1ccc(-c2nc3n(n2)C(c2ccccc2F)C(C(=O)Nc2cccnc2)=C(C)N3)cc1OC (centres undefined),/,-12%,/,-3%,0%,/,/,/,/
Cc1cc(C)c(C(N)=O)c(SCC(=O)c2cc(C)c(C)cc2C)n1,-12%,3%,-6%,-3%,1%,0,/,/,/
Nc1nc(Cl)cc(N2CCC(c3cc(-c4ccc(Cl)cc4)n[nH]3)CC2)n1,-104%,8.2µM*,-4%,?,6%,-2,-19%,-21%,18µM*
CCN(CC)S(=O)(=O)c1ccc2oc(C(=O)NCc3ccc(F)cc3)c(C)c2c1,-69%,6.5µM*,0%,-16%,3%,-1,-2%,-6%,23µM*
Cc1ccc(C(=O)O/N=C2\CCCc3ccccc32)cc1,4%[1.84 µM],6%,10%,2%,1%,1,/,/,/
COc1cc(/C=N/N=C(\N)c2nonc2N)cc(OC)c1O,-1%,?,7%,5%,7%,-2,/,/,/
